Data from PubChem BioAssay (NCATS).
Inconclusive results are not listed. Values without a mark were called inactive. The source made the active and inactive calls. Calls come from the whole dose curve; as a rule, active = well fitted cell-killing curve with a large enough effect; inconclusive = small, poorly fitted or top-dose-only effect, or effect the other way; inactive = no such curve, though single readings can be large or run the other way.

assay: Quantitative High-Throughput drug screen in 47 multiple myeloma cell lines against the NCATS MIPE library collection: KMS27_JCRB cell viability assay (AID 1918970); conditions: KMS27 myeloma cells, CellTiter-Glo ATP viability, 48 h; series mostly up to 45.8 µM; viability (% of DMSO): at the top concentration; note: nearly all actives have a fitted effect of over 30% in size
How it was run: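 CellTiter-Glo luminescence after 48 h drug exposure at 37 °C; 500 cells/well, 1536-well format, pin-tool compound addition; DMSO = 100%, media-only = 0% viability.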
Potency is the fitted concentration of half-maximal effect.

| Compound | viability (% of DMSO) [%] | Potency |
| --- | --- | --- |
| c1ccc(CCCN2CCN(CCOC(c3ccccc3)c3ccccc3)CC2)cc1 | 99.7 |  |
| N=c1c2c(-c3ccccc3)c(-c3ccccc3)n(Cc3ccccc3)c2ncn1C1CCC(O)CC1 (stereo not drawn) |  | 3.72 µM (active) |
| O=C1CCC[C@@H]2[C@H]3CCCN4CCC[C@@H](CN12)[C@@H]34 | 110 |  |
| CC(C)(O)C(=O)Nc1ccc([N+](=O)[O-])c(C(F)(F)F)c1 |  | 14.8 µM (active) |
| CCCC[N+]1(C)[C@H]2CC(OC(=O)[C@H](CO)c3ccccc3)C[C@H]1[C@H]1O[C@H]12 (stereo partly drawn) | 115 |  |
| C=C1C[C@H]2[C@H]3CCC(=O)[C@@]3(C)CC[C@@H]2[C@@]2(C)C=CC(=O)C=C12 |  | 18.7 µM (active) |
| Clc1ccccc1C(c1ccccc1)(c1ccccc1)n1cccn1 | 122 |  |
| CN[C@@H]1Cc2cccc3[nH]c(=O)n(c23)C1 | 114 |  |
| CCCCCC[C@H]1C(=O)O[C@H](C)[C@H](NC(=O)c2cccc(NC=O)c2O)C(=O)O[C@@H](C)[C@@H]1OC(=O)CC(C)C |  | 0.235 µM (active) |
| CC=C(C)C(=O)O[C@H]1C(C)=C2[C@@H]3OC(=O)[C@@](C)(O)[C@@]3(O)[C@@H](OC(=O)CCC)C[C@](C)(OC(C)=O)[C@@H]2[C@@H]1OC(=O)CCCCCCC | 130 |  |
| N#C[C@H](O[C@@H]1O[C@H](CO[C@@H]2O[C@H](CO)[C@H](O)[C@H](O)[C@H]2O)[C@H](O)[C@H](O)[C@H]1O)c1ccccc1 |  | 6.62 µM (active) |
| CN1CCN(c2ccc([N+](=O)[O-])c3no[n+]([O-])c23)CC1 |  | 20.9 µM (active) |
| C[C@]12CC[C@H]3[C@@H](CCC4=CC(=O)CC[C@@]43C)[C@H]1CC[C@H]2OC(=O)CCC1CCCC1 | 117 |  |
| c1cc2c(cc1[C@H]1OC[C@H]3[C@H]1CO[C@H]3c1ccc3c(c1)OCO3)OCO2 | 109 |  |
| O=[N+]([O-])c1ncc[nH]1 | 120 |  |
| COC[C@H]1OC(=O)c2coc3c2[C@@]1(C)C1=C(C3=O)[C@@H]2CC[C@H](O)[C@@]2(C)C[C@@H]1OC(C)=O |  | 4.69 µM (active) |
| COc1ccc(C(=O)c2c(C)n(CCN3CCOCC3)c3cc(I)ccc23)cc1 |  | 13.2 µM (active) |
| O=C(N[C@@H](COc1ccc2[nH]c(=O)[nH]c2c1)c1ccccc1)c1cccn(Cc2ccc(F)c(F)c2)c1=O |  | 20.9 µM (active) |
| Cc1c(N)nc([C@H](CC(N)=O)NC[C@@H](N)C(N)=O)nc1C(=O)N[C@H](C(=O)N[C@@H](C)[C@H](O)[C@@H](C)C(=O)N[C@@H](C(=O)NCCc1nc(-c2nc(C(=O)NCCC[S+](C)C)cs2)cs1)[C@@H](C)O)C(O[C@H]1O[C@H](CO)[C@H](O)[C@@H](O)[C@@H]1O[C@H]1O[C@H](CO)[C@@H](O)[C@H](OC(N)=O)[C@H]1O)c1cnc[nH]1 (stereo partly drawn) |  | 0.296 µM (active) |
| C[C@H]1CCCC=CC2C[C@H](O)C[C@@H]2[C@H](O)C=CC(=O)O1 (stereo partly drawn) |  | 0.001 µM (active) |
| O=C(Oc1ccc([N+](=O)[O-])cc1)N1CCN(Cc2cccc(Oc3ccccc3)c2)CC1 | 87.7 |  |
| C[C@]12CC[C@H]3[C@@H](CCC4=CC(=O)CC[C@@]43C)[C@H]1CC[C@H]2O | 98.2 |  |
| C[C@]12CC[C@H](O)CC1=CC[C@H]1[C@H]3CCC(=O)[C@@]3(C)CC[C@@H]12 | 83.6 |  |
| O=C(Oc1ccc([N+](=O)[O-])cc1)N1CCC(C(O)(c2ccc3c(c2)OCO3)c2ccc3c(c2)OCO3)CC1 | 101 |  |

assay: Quantitative High-Throughput drug screen in 47 multiple myeloma cell lines against the NCATS MIPE library collection: KMS12BM_JCRB cell viability assay (AID 1918971); conditions: KMS12BM myeloma viability, CellTiter-Glo ATP, 48 h; series mostly up to 45.8 µM; viability, % of DMSO: at the top concentration; note: nearly all actives have a fitted effect of over 35% in size
How it was run: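 CellTiter-Glo luminescence (ATP) after 48 h compound exposure, 37C/5% CO2; 500 cells/well; MIPE 4.0 approved/investigational drugs pinned in; DMSO = 100%, media only = 0% viability.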

| Compound | Potency | viability, % of DMSO [%] |
| --- | --- | --- |
| c1ccc(CCCN2CCN(CCOC(c3ccccc3)c3ccccc3)CC2)cc1 | 20.9 µM (active) |  |
| N=c1c2c(-c3ccccc3)c(-c3ccccc3)n(Cc3ccccc3)c2ncn1C1CCC(O)CC1 (stereo not drawn) | 6.62 µM (active) |  |
| C=C1C[C@H]2[C@H]3CCC(=O)[C@@]3(C)CC[C@@H]2[C@@]2(C)C=CC(=O)C=C12 | 20.9 µM (active) |  |
| CCNC(=O)CC1N=C(c2ccc(Cl)cc2)c2cc(OC)ccc2-n2c(C)nnc21 (stereo not drawn) | 16.6 µM (active) |  |
| CCCCCC[C@H]1C(=O)O[C@H](C)[C@H](NC(=O)c2cccc(NC=O)c2O)C(=O)O[C@@H](C)[C@@H]1OC(=O)CC(C)C | 6.62 µM (active) |  |
| CC=C(C)C(=O)O[C@H]1C(C)=C2[C@@H]3OC(=O)[C@@](C)(O)[C@@]3(O)[C@@H](OC(=O)CCC)C[C@](C)(OC(C)=O)[C@@H]2[C@@H]1OC(=O)CCCCCCC | 0.0418 µM (active) |  |
| N#C[C@H](O[C@@H]1O[C@H](CO[C@@H]2O[C@H](CO)[C@H](O)[C@H](O)[C@H]2O)[C@H](O)[C@H](O)[C@H]1O)c1ccccc1 | 20.9 µM (active) |  |
| CN1CCN(c2ccc([N+](=O)[O-])c3no[n+]([O-])c23)CC1 | 18.7 µM (active) |  |
| CC1=NN=C(c2ccc(N)cc2)c2cc3c(cc2C1)OCO3 |  | 126 |
| O=[N+]([O-])c1ncc[nH]1 | 16.6 µM (active) |  |
| COC[C@H]1OC(=O)c2coc3c2[C@@]1(C)C1=C(C3=O)[C@@H]2CC[C@H](O)[C@@]2(C)C[C@@H]1OC(C)=O | 3.32 µM (active) |  |
| C[C@]12Cc3cn[nH]c3C[C@@H]1CC[C@@H]1[C@H]2CC[C@@]2(C)[C@H]1CC[C@]2(C)O | 16.6 µM (active) |  |
| COc1ccc(C(=O)c2c(C)n(CCN3CCOCC3)c3cc(I)ccc23)cc1 | 23.5 µM (active) |  |
| CC(O)=C(C#N)C(=O)Nc1cc(Br)ccc1Br | 20.9 µM (active) |  |
| C=C[C@@H]1CN2CCC1C[C@H]2[C@H](O)c1ccnc2ccccc12 (stereo partly drawn) | 23.5 µM (active) |  |
| C[C@H]1CCCC=CC2C[C@H](O)C[C@@H]2[C@H](O)C=CC(=O)O1 (stereo partly drawn) |  | 64.8 |
| CC(C)(C)c1cc(C=C(C#N)C#N)cc(Br)c1O | 16.6 µM (active) |  |
| Cc1c(C(=O)c2cccc3ccccc23)c2cccc3c2n1[C@H](CN1CCOCC1)CO3 | 18.7 µM (active) |  |
| O=C(Oc1ccc([N+](=O)[O-])cc1)N1CCC(C(O)(c2ccc3c(c2)OCO3)c2ccc3c(c2)OCO3)CC1 |  | 130 |
